The values below come from PubChem BioAssay AID488841 (Sanford-Burnham Center for Chemical Genomics, 2010).

SMILES strings stand for the structures. Out of some 1,400 compounds screened, about 380 (27%) were called active.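 How the source made its calls: active means mean inhibition above 50% across duplicate retests at 10 µM; inactive means the rest.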 The list shows a part of the results.

The assay can be described thus: yeast NALP1 reporter signal suppression – S. cerevisiae, luminescence, single concentration, NALP1 inhibitor project, confirmation (AID 488841).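 Further: plate controls were DMSO in galactose medium for no effect and cells in plain SD medium for full effect.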 As to conditions: S. cerevisiae NALP1/ASC/Caspase-1 reporter, beta-gal luminescence; at 10 µM; stronger effect = higher value.
By inhibition is commonly meant the share of the control response that was lost under treatment. Regarding `CN(C=[N+](C)C)c1cccc2c1C(=O)c1ccccc1C2=O`, the inhibition was 37% (inactive).
`O=C(Nc1cc(N2CCOCC2)ncn1)NC1(C(F)(F)F)Oc2ccc(Cl)cc2O1` (centres undefined): the inhibition is 30.7% (inactive).
Consider `O=C(CSCc1ccc(F)cc1)NCc1ccco1`, for which the inhibition is 35.4% (inactive).
Consider `CC1(C)CC(=O)C2=C(C1)OC(N)=C([N+](=O)[O-])C2c1cccs1` (centres undefined), for which the inhibition was 42.5% (inactive).
Consider `CN1C/C(=C/c2ccncc2)C(=O)/C(=C/c2ccncc2)C1`, for which the inhibition is 13.2% (inactive).
In the case of `CCCCCCCCCCCCCCCCn1cc[n+](C)c1`, the inhibition was 84.8% (active).
As to `CCOc1ccc(NC2=C(OC)C(=O)c3ccccc3C2=O)cc1`, the inhibition was 39.5% (inactive).
The value for `CCNc1ccc(Br)cc(C(=O)/C=C/c2c(Cl)cccc2Cl)c1=O` was 39.5% (inactive).
Take `O=C(N/N=C/c1ccc2nccnc2c1)c1ccccc1O`: the inhibition is 25.7% (inactive).
Consider `CCOC(=O)/C=C/C(=O)Nc1cccc([N+](=O)[O-])c1`, for which the inhibition is 66.3% (active).
As to `CCCN(CCC)C(=O)Cn1c(=O)n(CCCCC(=O)NCc2ccco2)c(=O)c2ccccc21`, the inhibition is 29.8% (inactive).
As to `COCCn1c(SCC(=O)NC(=O)NC(C)(C)C)nc2ccccc21`, the inhibition is 27.5% (inactive).
For the molecule `COc1ccccc1C(=O)Nc1nc2nc(-c3ccccc3)cc(=O)n2[nH]1`, the inhibition is 22.9% (inactive).
In the case of `O=C(NCCCN1CCc2ccccc2C1)Nc1ccc(Br)cc1`, the inhibition is 25.1% (inactive).
Take `O=C(O)C1C2C=CC(C2)C1C(=O)NCc1ccc(Cl)c(Cl)c1` (centres undefined): the inhibition is 33.5% (inactive).
`Cc1ccnc(NS(=O)(=O)c2ccc(NC(=O)CSc3nc(-c4ccccc4)cc(=O)[nH]3)cc2)n1`: the inhibition was 12.6% (inactive).
Turning to `O=C(Cn1nnc2ccccc21)OCC(=O)c1ccc(Cl)cc1`, the inhibition is 40.5% (inactive).
Consider `COc1cccc(F)c1C(C[N+](=O)[O-])c1c(N)n(C)c(=O)n(C)c1=O` (centres undefined), for which the inhibition is 89.5% (active).
Consider `CCN(CC)S(=O)(=O)c1ccc2[nH]c(=O)cc(C(=O)Nc3ccc(C)c(S(=O)(=O)N(CC)CC)c3)c2c1`, for which the inhibition is 27.6% (inactive).
On to `CCN(CCO)Cc1csc2ccc(Br)cc12`, for which the inhibition is 41% (inactive).
Consider `Cc1sc(N)nc1-c1ccc(Oc2ccccc2)cc1`, for which the inhibition is 61.1% (active).
As for `Cc1ccc2nc(N(CCCN(C)C)C(=O)c3sc4ccccc4c3Cl)sc2c1`, the figure is 53.6% (active); as for `Cn1cccc1/C=N/N1CCN(Cc2ccc(Cl)cc2)CC1`, 31.7% (inactive); as for `O=C(Cc1coc2cc3c(cc12)CCC3)NCC1(N2CCCCC2)CCCCC1`, 22.9% (inactive).
As to `CC(C)(C)c1ccc(/C=C/C(=O)c2ccc(NC3=NCCCS3)cc2)cc1`, the inhibition is 43.9% (inactive).
Regarding `Brc1ccc(C=Nc2ccc(Nc3ccccc3)cc2)s1`, the inhibition was 51.1% (active).
As to `COc1ccccc1OCC(=O)NCCSCc1cccc(Cl)c1`, the inhibition is 59.4% (active).
In the case of `Cc1ccc(C(=O)O)cc1N=Cc1cc(Br)cc(Br)c1O`, the inhibition is 59% (active).
On to `Cc1nc2ccc(NC(=O)c3cc([N+](=O)[O-])cc([N+](=O)[O-])c3Cl)cc2s1`, for which the inhibition was 40.5% (inactive).
With `Cc1ccc(S(=O)(=O)c2nc(C)oc2NCc2ccccc2)cc1`, the inhibition was 35% (inactive).
Turning to `O=C1CC(c2ccccc2Cl)CC(O)=C1C=Nc1ccccc1` (centres undefined), the inhibition is 52.8% (active).
In the case of `CC(C)c1nc(SCC(=O)Nc2ccc3c(c2)OCCO3)n[nH]1`, the inhibition was 19.3% (inactive).
Take `Cc1cc(Cl)c(OCCCN2CCCCC2)c(Br)c1`: the inhibition was 33.4% (inactive).
As for `CCOC(=O)c1c(NC2OC(=O)c3c2ccc(OC)c3OC)sc(C(=O)OC(C)(C)C)c1C` (centres undefined), the inhibition is 57.5% (active).
Take `COC(=O)c1cc(=O)n(-c2ccccc2)c(=Nc2ccccc2)s1`: the inhibition is 49.4% (inactive).
The value for `O=C(Nc1ccc(C#Cc2ccccc2)cc1)C1CC1` was 56.5% (active); that for `COc1cc(S(=O)(=O)NCc2cccnc2)ccc1F` was 27.6% (inactive).
Consider `CC(C)Sc1nnc([C@H](Cc2ccccc2)NC(=O)OC(C)(C)C)o1`, for which the inhibition was 30.7% (inactive).
Consider `Cc1cc(C)c(NC(=O)/C(=C/c2ccccc2)c2ccccc2)c(C)c1`, for which the inhibition is 31.8% (inactive).
As to `CC(=O)N(C1=C(Cl)C(=O)c2ccccc2C1=O)C1CCCCC1`, the inhibition is 58% (active).
The value for `O=C(NC(CO)Cc1ccc([N+](=O)[O-])cc1)C(Cl)Cl` (centres undefined) was 29.8% (inactive).
For `Cc1ccc2occ(C(=O)c3ccco3)c(=O)c2c1`, the inhibition was 58.4% (active).
`CC1CCCCC1NC(=O)/C(C#N)=C/c1ccccc1F` (centres undefined): the inhibition was 39.8% (inactive).
As to `CCOc1ccc(N=c2oc3cc(O)ccc3cc2C(=O)NCC2CCCO2)cc1` (centres undefined), the inhibition was 24.5% (inactive).
For the molecule `COc1ccccc1C(C[N+](=O)[O-])c1c(N)n(C)c(=O)n(C)c1=O` (centres undefined), the inhibition was 93.7% (active).
As for `O=C(Nc1ccc2nc3ccccc3nc2c1)c1ccccc1`, the inhibition was 70.2% (active).
Regarding `N#CCc1c(C#N)c(N)nc(N2CCN(Cc3ccc4c(c3)OCO4)CC2)c1C#N`, the inhibition was 27.2% (inactive).
For the molecule `N#CC1=C(N)Oc2n[nH]c(-c3cccs3)c2C1C1CCCCC1` (centres undefined), the inhibition was 35.7% (inactive).
With `COc1cc(/C=N/n2cnnc2)ccc1OCc1ccc(C)cc1`, the inhibition was 50.9% (active).
Turning to `O=C(CCSc1nc2cc(Cl)ccc2o1)N1CCOCC1`, the inhibition was 24.1% (inactive).
With `Cn1c2c(c(=O)n(C)c1=O)C(NC(=O)C(C)(C)C)(C(F)(F)F)C(=O)N2` (centres undefined), the inhibition is 24.3% (inactive).
Take `Cc1ccc(/C=N/NC(=O)c2ccc3nc[nH]c3c2)o1`: the inhibition was 31.1% (inactive).
Turning to `CCOc1ccc(S(=O)(=O)N2c3ccccc3CC2C)cc1` (centres undefined), the inhibition was 54.5% (active).
With `Cn1cc(S(=O)(=O)N2CCN(c3cccc(C(F)(F)F)c3)CC2)c(=O)n(C)c1=O`, the inhibition was 7.85% (inactive).
As for `Cc1cc(Cl)c(OCCOCCN2CCC(C)CC2)c(Br)c1`, the figure is 44.9% (inactive).
With `COc1ccccc1-c1nnc2sc(COc3ccc(Cl)cc3)nn12`, the inhibition is 49.2% (inactive).
With `CC(C)NC(=O)CCCOc1ccc(Cl)cc1Cl`, the inhibition is 54.9% (active).
For `Cc1cc(C)c(S(=O)(=O)N(CC(=O)O)CC(=O)O)c(C)c1`, the inhibition was 25.9% (inactive).
`Cc1ccc(F)cc1NCC(=O)Nc1ccc(Br)cc1`: the inhibition was 47.6% (inactive).
As for `O=C(c1ccccc1)c1c2c(cc3sc4ccccc4[n+]13)-c1cccc3cccc-2c13`, the inhibition was 35.5% (inactive).
`Cc1cc(Cl)c(OCCCn2ccnc2)c(Br)c1`: the inhibition is 38.1% (inactive).
Take `O=C(O)C1(c2ccccc2)CCN(S(=O)(=O)c2ccc(Br)cc2)CC1`: the inhibition was 32.4% (inactive).
For `CC(=O)N1N=C(c2ccc3ccccc3c2)OC1(C)C`, the inhibition was 77.3% (active).
As to `Cc1c(C(=O)N2CCOCC2)[nH]c2ccc(OCc3ccccc3)cc12`, the inhibition is 29.4% (inactive).
Turning to `C(#Cc1ccc(C#CCN2CCCC2)cc1)CN1CCCC1`, the inhibition is 17.6% (inactive).
Regarding `CCC(C)c1ccccc1NC(=O)CN1CCN(C/C=C/c2ccccc2)CC1` (centres undefined), the inhibition is 46.3% (inactive).
As for `COc1ccc2[nH]c(C)c(CCNC(=S)Nc3cc(C)cc(C)c3)c2c1`, the inhibition is 30% (inactive).
As for `O=C(Cc1ccc([N+](=O)[O-])cc1)c1ccc(O)cc1O`, the figure is 39% (inactive); as for `CC(C)(C)OC(=O)NCCCCCc1nnc(SCc2ccccc2)o1`, 56.6% (active); as for `COc1ccc2nc3oc(C(=O)Nc4ccc(OC)c(OC)c4)cc3cc2c1`, 23.6% (inactive).
For the molecule `c1ccc2sc(Sc3ncnc4sccc34)nc2c1`, the inhibition was 44.2% (inactive).
Take `COC(=O)COc1ccc(S(=O)(=O)NCCC2=CCCCC2)cc1Cl`: the inhibition was 28.2% (inactive).
`c1ccc(-c2nc3cc4ccccc4cc3[nH]2)nc1`: the inhibition was 73.2% (active).
`COC(=O)/C(=N/Nc1ccc(C)cc1)N1CCCc2ccccc21`: the inhibition was 32% (inactive).
The value for `CC1(C)NC(=O)N(CCCCOc2ccc3ccccc3c2Cl)C1=O` was 38.6% (inactive).
Regarding `Cc1cc(N/N=C/c2ccc(Cl)cc2)nc(NCc2ccccc2)n1`, the inhibition was 33.7% (inactive).
As for `O=C(Nc1cccc(O)c1)c1noc2c1CCc1ccccc1-2`, the inhibition was 75.4% (active).
As to `CCOC(=O)N1CCN(c2ccc(Cl)c(Cl)c2)CC1`, the inhibition was 60.3% (active).
`CCc1oc2ccccc2c1C(=O)CCN1CCCCC1`: the inhibition is 37.6% (inactive).
As for `COc1cc(/C=C/C(=O)Nc2ccc(C)cc2)cc(OC)c1OC`, the inhibition is 33.6% (inactive).
For the molecule `COc1ccc(/C=C2/CCc3ccccc3C2=O)cc1OC`, the inhibition was 59.9% (active).
The value for `O=C(Nc1ccc2c(c1)CCC2)c1ccccc1` was 73.4% (active); that for `CCOC(=O)C1(Cc2ccc(OC)cc2)CCN(C(=O)CCc2cnccn2)CC1` was 25.1% (inactive); that for `O=C(COc1ccc(Cl)cc1)Nc1ccc2c(c1)CCC2` was 39.6% (inactive).
The value for `CCOc1ccccc1C1CC(=O)NC(SCC(=O)Nc2nccs2)=C1C#N` (centres undefined) was 10.4% (inactive).
As for `COC(=O)C1(C(C[N+](=O)[O-])c2ccc(C)cc2)C(=O)NCC1c1ccco1` (centres undefined), the figure is 29.4% (inactive).
`O=[N+]([O-])c1cc2oc3c(c2c(C=NCc2ccccc2)c1O)CCCC3`: the inhibition was 34.6% (inactive).
On to `Cc1cc(C)cc(C(=O)OCC(=O)NCCNC(=O)COC(=O)c2cc(C)cc(C)c2)c1`, for which the inhibition was 31.4% (inactive).
As for `Cc1cc(C(C)(C)C)cc(C)c1S(=O)(=O)N1CC(=O)Nc2ccccc21`, the inhibition was 38.6% (inactive).
As for `CS(=O)(=O)n1nc(-c2ccc(Cl)cc2)nc1SCc1ccccc1`, the figure is 36.2% (inactive); as for `Cn1ncc(S(=O)(=O)Cc2ccccc2)c(Cl)c1=O`, 21.1% (inactive).
Turning to `Cc1cc(C)cc(NS(=O)(=O)c2ccc(NC(=O)C3CCCCC3C(=O)O)cc2)c1` (centres undefined), the inhibition was 35.4% (inactive).
With `CN(C)c1ccc(NC(=O)COC(=O)c2cc(Cl)ccc2[N+](=O)[O-])cc1`, the inhibition is 62.9% (active).
For the molecule `CC1(C)COC(/C=C/c2ccc([N+](=O)[O-])cc2)=N1`, the inhibition is 74.7% (active).
For `CCOC(=O)N1CCN(CC(O)COc2ccccc2C(C)(C)C)CC1` (centres undefined), the inhibition is 42.4% (inactive).
On to `CSc1nc(C)cc(OCCO)n1`, for which the inhibition is 27.2% (inactive).
Consider `O=C(Cn1c(=O)oc2ccccc21)Nc1ccc(Cl)cc1`, for which the inhibition was 33% (inactive).
In the case of `CC[n+]1c(/C=C/N(C)c2ccccc2)n(-c2ccccc2)c2ccc(-c3nc4ccccc4s3)cc21`, the inhibition is 55.8% (active).
Regarding `Cc1cc(Nc2ccccc2)nn1C(=O)c1ccccc1`, the inhibition was 44.5% (inactive).
As for `O=C(Cc1noc2ccccc12)Nc1ccc(Cl)cc1`, the figure is 55.3% (active); as for `CCc1ccc(OCCCC(=O)Nc2cccc(C(=O)O)c2)cc1`, 27.1% (inactive).
Take `Cc1cc(C)cc(Cn2ncc(Cl)c(Cl)c2=O)c1`: the inhibition was 60.6% (active).
Regarding `CC1=C(C(=O)Nc2ccc(Cl)cc2)C(c2ccncc2)C(C#N)=C(SCC(N)=O)N1` (centres undefined), the inhibition is 32.1% (inactive).
With `C/C(=N\NC(=O)Nc1ccccc1)c1ccccc1`, the inhibition was 47.1% (inactive).
